Assay outcomes (PubChem BioAssay)
Hits are enriched below; roughly 14% of the tested compounds scored in any of these assays.
HADH2 inhib: qHTS Assay for Inhibitors of HADH2 (Hydroxyacyl-Coenzyme A Dehydrogenase, Type II). 3-hydroxyacyl-CoA dehydrogenase type-2 (Homo sapiens), Q99714. recombinant HADH2, NADH fluorescence, beta-hydroxybutyryl-CoA. Potency, µM (series often up to 57.1 µM), inactives show at the top dose activity change, negative = inhibition, actives largely listed as inhibitors. hit rate 3.4% among 73,000. AID 886, 2007; further: potency means the concentration at half of the fitted maximal effect; on the % scale 0 is the no-effect control and ±100 the full control effect; nearly all actives have a fitted effect of over 60% in size
Target sequence (Q99714 whole entry, looked up, one chain of several): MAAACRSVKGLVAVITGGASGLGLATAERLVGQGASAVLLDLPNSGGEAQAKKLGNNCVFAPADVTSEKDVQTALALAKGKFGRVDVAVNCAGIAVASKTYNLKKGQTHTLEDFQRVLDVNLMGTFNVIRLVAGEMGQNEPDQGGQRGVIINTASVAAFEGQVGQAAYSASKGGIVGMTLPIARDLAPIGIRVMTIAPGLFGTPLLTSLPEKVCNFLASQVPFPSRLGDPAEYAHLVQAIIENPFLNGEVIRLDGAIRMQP
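20 nM HADH2 + cpd, 15 min RT; add 1 mM NAD+/90 uM beta-hydroxybutyryl-CoA; kinetic fluorescence 360/450 nm, 4 min. Tris-HCl pH 9.0, 0.01% Tween-20.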
HSD17B inh: qHTS Assay for Inhibitors of HSD17B4, hydroxysteroid (17-beta) dehydrogenase 4 | 3-hydroxyacyl-CoA dehydrogenase type-2 (Homo sapiens), Q99714 | recombinant HSD17B10, NADH fluorescence kinetic | Potency, µM (top dose mostly 57.1 µM), without a hit: at the highest dose activity change, negative = inhibition, usual class: inhibitors | hit rate 7.6% among 75,000;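 further: the protocol describes HADH2 (HSD17B10) and not the HSD17B4 of the title; potency means the concentration at half of the fitted maximal effect; on the % scale 0 is the no-effect control and ±100 the full control effect; nearly all actives have a fitted effect of over 70% in size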
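Enzyme plus compound, 15 min room temperature; substrate mix added (NAD+ 1 mM, beta-hydroxybutyryl-CoA 90 uM final); plates read kinetically for NADH fluorescence. HADH2 was His-tagged, E. coli-derived, 20 nM.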
AID923: qHTS Assay for Allosteric/Competitive Inhibitors of Caspase-1: Spectroscopic Profiling in AFC Spectral Region | Potency, µM (titrated, usually from 57.5 µM), for the others: top-dose fluorescence increase, actives largely listed as activators | AID 923, 2007 | hit rate 1.1% among 75,000 | compound fluorescence, AFC spectral region (405/520 nm); further: potency means the concentration at half of the fitted maximal effect; 0% is about no effect
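Baseline compound fluorescence (AFC region, 405 nm ex/520 nm em) taken from the intercept of kinetic reads with 50 nM caspase-1 and 5 uM Ac-WEHD-AFC; normalized to an on-plate AFC standard curve; compounds titrated up to 57 uM.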
A350 fluor: qHTS Assay for Spectroscopic Profiling in A350 Spectral Region; Compound autofluorescence, 340/450 nm, Alexa 350 dye-equivalents; hits give high values; max dye-equivalent concentration, M; hit rate 11% among 59,000; in the data active means max dye-equivalent concentration above about 10 nM; inconclusive means mostly about 1.1 nM to 9.6 nM
CRE-bla Fsk: Cell signaling CRE-BLA (Fsk stim); CHO CRE-bla reporter (cAMP response element driving beta-lactamase), forskolin EC10, beta-lactamase ratio; Potency, µM (doses to about 38.2 µM), inactives show top-dose activity change, negative = inhibition, most hits filed as activators; hit rate 2.5% among 71,000; active means well fitted activation curve with a large enough effect in the signal ratio, with a control signal flat, not every such curve was filed as active; inconclusive means small, poorly fitted or top-dose-only effect, or effect the other way, or a change in a side signal; the % refers to the signal ratio; further: potency means the concentration at half of the fitted maximal effect; % of control where 0% means no effect
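Cells were plated overnight at 37 °C, exposed to compound titrations plus EC10 NKH 477 for 3 h, then given CCF4 dye for 2 h at room temperature. Blue/green (460/530 nm) ratio was converted to %Activity and AC50 values calculated.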
4-MU autofl: qHTS Assay for Spectroscopic Profiling in 4-MU Spectral Region | max dye-equivalent concentration, M | compound autofluorescence, 340/450 nm, 4-MU equivalents; hits give high values | hit rate 11% among 59,000; in the data active means max dye-equivalent concentration above about 10 nM; inconclusive means mostly about 1.1 nM to 9.6 nM
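Compounds in 100 mM Tris, pH 8.0, sat 15 min at room temperature before fluorescence was read at 340 nm excitation/450 nm emission; a per-plate six-point 4-MU standard curve converted signals to dye-equivalent concentration at each compound concentration.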
* marks the source's active call; other numbers are inactive results; i = inactive; ? = inconclusive; / = no result shown; [ ] = another dose, or the depositor's remark. Unless noted, the call rests on the fitted dose curve; in most records, active means well fitted curve in the direction sought with a large enough effect; inconclusive means small, poorly fitted or top-dose-only effect, or another doubt; inactive means no such curve, though single readings can be large; an effect the other way counts as inactive or inconclusive.

SMILES	HADH2 inhib	HSD17B inh	AID923	A350 fluor	CRE-bla Fsk	4-MU autofl
O=C(c1cc2ccccn2n1)N1CCC2(CC1)OCCO2	7%	-2%	3%	i	-9%	i
C[C@@H]1O[C@H](OC2[C@@H](O)[C@H](O)C(O)[C@H](O)[C@H]2O)[C@@H](N)C[C@@H]1N=C(N)C(=O)O (some centres undefined)	0%[11.4 µM]	11%[11.4 µM]	-3%[11.5 µM]	i	-5%[7.6 µM]	i
O=C(O)C[C@H]1NCc2cc3ccccc3nc21	-6%[11.4 µM]	-1%[11.4 µM]	2%[11.5 µM]	i	-6%[7.6 µM]	i
CO[C@@H](C)[C@](O)(C(=O)OC1=CCN2CC[C@H](O)[C@H]12)C(C)C	10%	/	/	i	12%	i
COc1ccc(-c2cc(C(F)(F)F)n3nc(C(=O)N4CCC5(CC4)OCCO5)cc3n2)cc1OC	4%	?	0%	?	10%	1e-08M*
OC[C@H]1CCCN2CCCC[C@@H]12	-4%	/	/	i	-3%	i
COC(=O)[C@@H]1C[C@@H]1[C@@H](NP(=O)(c1ccccc1)c1ccccc1)c1ccccc1	12%	/	/	/	-9%	/
COc1cc2c3c(c1OC)-c1cc(O)ccc1CC3NCC2 (centres undefined)	-3%	32µM*	8%	?	1%	i
C[C@@]12CC[C@H](O)C[C@@H]1CC[C@H]1[C@H]2C[C@@H](O)[C@]2(C)[C@@H](C3=CC(=O)OC3)CC[C@@]12O	18%	/	/	i	-5%	i
CCCOC(=O)[C@@H]1[C@@H](C(=O)O)[C@H]2CC[C@@H]1O2	10%[11.4 µM]	4%[11.4 µM]	1%[11.5 µM]	i	6%[7.6 µM]	i
C#C[C@@]1(O)CC[C@@H]2[C@@H]3CCC4=CC(=O)CC[C@@]4(C)[C@H]3CC[C@]21C	1%[25.6 µM]	3%[25.6 µM]	2%[25.7 µM]	1e-07M*	-2%[17.1 µM]	1.1e-07M*
C1C[C@@H]2CN(CCCN3CCOCC3)[C@@H](C1)O2	7%[11.4 µM]	3%[11.4 µM]	5%[11.5 µM]	i	2%[7.6 µM]	i
CCOC(=O)c1ccccc1C(=O)OCC	-14%	4%	-2%	/	-7%	/
CCCCOC(=O)COc1cc(C)cc2oc(=O)c3c(c12)CCC3	17%	20µM*	-2%	/	19%	/
Nc1ccccc1C(=O)OCCOc1ccccc1	2%	32µM*	-1%	6.6e-08M*	-9%	5.7e-08M*
COC(=O)N(c1ccccc1)P1(=S)OCCO1	3.2µM*	-30%	1%	i	4%	i
CN1CCN(c2ccc([N+](=O)[O-])c3[nH]o[n+](=O)c23)CC1	-22%[11.4 µM]	1%[11.4 µM]	0%[11.5 µM]	i	?	i
Cc1ccc2nc3c(cc2c1)CC1(C(=O)N(C)C(=O)N(C)C1=O)C1CCCCN31 (centres undefined)	12%	4%	-2%	5e-08M*	?	4.9e-08M*
CN1CCN(c2ccc3ccccc3n2)CC1	2%	-9%	0%	1.6e-08M*	-10%	1.7e-08M*
C=CCOC(=O)COc1cc(C)cc2oc(=O)c3c(c12)CCC3	71%	25µM*	-2%	/	?	/
COC(=O)c1ccccc1N	-20%	32µM*	-1%	/	-3%	/
C#CC1(O)CCC2C3CCC4=CC(=O)CCC4(C)C3CCC21C (centres undefined)	/	-1%	1%	/	/	/
Clc1ccc(N2C[C@H]3CC[C@@H](C2)N3)nn1	-9%	2%	0%	i	2%	i
CCOC(=O)[C@@H]1[C@@H]2c3ccccc3-c3ccccc3[C@H]2C[C@H]1O	8%[11.4 µM]	10%[11.4 µM]	0%[11.5 µM]	i	0%[7.6 µM]	i
COc1ccc2c(c1OC)C(=O)OC2C1c2cc3c(cc2CCN1C)OCO3 (centres undefined)	7%	?	1%	/	-5%	/
COC1=C[C@H]2[C@@H]3Cc4ccc(OC)c(O)c4[C@@]2(CCN3C)CC1=O	1%	/	/	?	-19%	?
Cc1ccc2nc3c(cc2c1)CC1(C(=O)N(C)C(=O)N(C)C1=O)C1COCCN31 (centres undefined)	5%	?	1%	2.8e-08M*	-30%	2.7e-08M*
Cc1cc(OC(=O)CCNC(=O)OC(C)(C)C)c2c3c(c(=O)oc2c1)CCC3	21%	199%	1%	?	8%	?
C[C@@]12CC[C@H]3[C@@H](CC=C4C[C@H](OS(=O)(=O)O)CC[C@]43C)[C@H]1CCC2=O	-5%	-3%	-1%	i	0%	i
ClCc1ccccc1	-4%	3%	-2%	/	0%	/
